The source of these data is PubChem BioAssay (NCATS).

Molecules are shown by their SMILES. Where “and” joins values, the source holds several entries; their conditions need not be identical. Equal values may be shown once. Records with an inconclusive call do not appear. Some compounds were tested as several samples or in several runs, with calls that do not always agree. Calls of active or inactive are those of the source. Unless noted, calls follow the shape of the dose curve; as a rule, active = well fitted curve in the direction sought with a large enough effect; inconclusive = small, poorly fitted or top-dose-only effect, or another doubt; inactive = no such curve, though single readings can be large; an effect the other way counts as inactive or inconclusive.

Test [1] addresses 3',5'-cyclic-AMP phosphodiesterase 4B (Homo sapiens) (UniProt Q07343). As to the kind of experiment: qHTS Assay for Inhibitors of PDE-IV (AID 607; active = well fitted activation curve with a large enough effect in the main read-out, with a control signal flat, not every such curve was filed as active; also: % of control where 0% means no effect). Summed up:
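ACTOne HEK293 cells carry a modified cAMP-gated CNG channel and express endogenous PDE4; plated 1000 cells/well, compounds up to 22.9 uM final. Membrane-potential dye fluorescence (ex 535/em 590) was read; parental cells received 10 uM forskolin + 100 uM RO 20-1724.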
In general terms: In qHTS, concentration-response curves come from the screen itself.

Test [2] can be described thus: Cell Viability - Mesenchymal (AID 546).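 Also: cells exposed to compound for 40 hours before reading.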 Particulars: mesenchymal cells viability, qHTS; activity change, negative = cytotoxicity: at 91.7 µM (top of the series). Summed up:
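In this qHTS cytotoxicity format, glomerulus-derived human mesenchymal kidney cells received compound for 40 hr, then luciferase-based ATP quantitation. Concentration-response data were fitted with the Hill equation.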

A short description of test [3]: Cellular Toxicity (caspase-3) HepG2 (AID 654).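 Also: cells exposed to compound for 16 hours before reading; 0% = DMSO alone and 100% = caspase signal from 100 µM tamoxifen.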 The method in brief:
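Luminescent Caspase-Glo 3/7 readout after 16 hr compound exposure of human hepatocellular carcinoma HepG2 cells at 37 °C; qHTS concentration-response, normalized DMSO = 0%, 100 uM tamoxifen = 100%; AC50 by standard Hill equation.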

A short description of test [4]: Cellular Toxicity (caspase-3) Jurkat (AID 655).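 Also: cells exposed to compound for 16 h at 37 °C before reading.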 Particulars: Jurkat caspase-3 activation, luminescence, DMSO = 0%, tamoxifen = 100%; at 92.2 µM (top of the series). Summed up:
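qHTS in human Jurkat T-cell leukemia line: 16 hr compound treatment at 37 °C, caspase-3/7 activity measured by Caspase-Glo luminescence. AC50 derived from Hill equation.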

A short description of test [5]: Cellular Toxicity (caspase-3) HUV-EC-C (AID 656). The method in brief:
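Concentration-dependent caspase 3/7 induction was assessed in HUV-EC-C cells exposed for 16 hours. Data scaled between DMSO and tamoxifen (100 uM) controls.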

Test [6] in a line: Cellular Toxicity (caspase-3) SHSY5Y (AID 657).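 Also: cells exposed to compound for 16 hours at 37 °C.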 Summed up:
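Readout: caspase-cleaved peptide-aminoluciferin substrate driving luciferase light in SH-SY5Y neuroblastoma cells after 16 h treatment. Response normalized to DMSO and 10 uM staurosporine controls.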

A short description of test [7]: Cellular Toxicity (caspase-3) BJ (AID 658).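 Also: 0% = DMSO basal and 100% = 10 µM staurosporine.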 Summed up:
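Plated BJ cells (1000/well) rested 5 hr, received compound for 16 hr at 37 °C, then Caspase-Glo 3/7 reagent for 1 hr at room temperature before luminescence reading.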

Test [8] can be described thus: Cellular Toxicity (caspase-3) MRC-5 (AID 659).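 Also: 0% = DMSO basal and 100% = 10 µM staurosporine.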 Particulars: Potency: caspase-3 activation. Summed up: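 Apoptosis readout in MRC-5 cells: luciferase light generated after caspase 3/7 cleaves a peptide-aminoluciferin substrate, measured post 16 hr compound incubation at 37 °C.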
A short description of test [9]: Cellular Toxicity (caspase-3) Mesangial (AID 660).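 Also: combined caspase 3 and 7 activity read by Caspase-Glo luminescence; cells exposed to compound for 16 h before the caspase read.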 Particulars: mesangial cells, normalized: DMSO 0%, 100 µM tamoxifen 100%; at 91.7 µM (top of the series). Summed up:
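Luminescent Caspase-Glo 3/7 readout (aminoluciferin substrate cleavage, 20 min RT) after 16 h compound exposure at 37 °C of normal human mesangial cells. Signal increase normalized between DMSO basal and 100 uM tamoxifen; Hill-equation AC50.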

Test [10] is described as follows: Cellular Toxicity (caspase-3) H-4-II-E (AID 663).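 Also: cells exposed to compound for 16 hr before readout.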 Particulars: H-4-II-E rat hepatoma, scaled: DMSO 0%, 100 µM tamoxifen 100%; at 92.2 µM (top of the series). The method in brief: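 Caspase 3/7 activation measured in H-4-II-E cells in complete culture medium after 16 hr treatment at 37 °C, using luciferase-coupled substrate readout; AC50 values come from Hill-equation fits of normalized concentration-response data.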

The nature of test [11]: Cellular Toxicity (caspase-3) Hek293 (AID 664).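 Also: cells exposed to compound for 16 h at 37 °C before readout.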 Particulars: HEK293 caspase-3 activation; caspase-3 activation: at 92.2 µM (top of the series), DMSO = 0%, 100 µM tamoxifen = 100%. The method in brief: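 Luminescent Caspase-Glo 3/7 readout (aminoluciferin release) in HEK293 cells after 16 h compound treatment, 37 °C. Normalization: DMSO = basal, 100 uM tamoxifen = 100% stimulation. Concentration-response fitted with standard Hill equation for AC50.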

Test [12] is described as follows: Cellular Toxicity (caspase-3) N2a (AID 665).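 Also: compound exposure lasted 16 h at 37 °C before readout.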 Particulars: Potency: caspase-3 activation. Summed up: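 Luminescent Caspase-Glo 3/7 readout in N2a mouse neuroblastoma cells after 16 h compound exposure at 37 °C. Signal scaled to DMSO (basal) and 10 uM staurosporine (100%). Concentration-response fitted with Hill equation for AC50.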
Test [13] can be described thus: Cellular Toxicity (caspase-3) NIH 3T3 (AID 666). The method in brief: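 NIH 3T3, 1000 cells/well, 5 hr settle then 16 hr compound at 37°C; Caspase-Glo 3/7, 20 min RT, luminescence. DMSO = basal, 100 uM tamoxifen = 100%. Hill-equation AC50, qHTS.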
Test [14] in a line: Cellular Toxicity (caspase-3) Renal Proximal Tubule (AID 667).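 Also: cells exposed to compound for 16 hours at 37 °C before detection; 0% = DMSO basal and 100% = 10 µM staurosporine.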 Particulars: Potency: caspase-3 activation. The method in brief:
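Caspase-Glo 3/7 read-out, rat primary kidney proximal tubule cells. Compound exposure 16 h, 37 °C; detection after 1 h at RT. Activity scaled to DMSO and 10 uM staurosporine.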

Test [15] addresses Cytochrome P450 3A4 (Homo sapiens) (UniProt P08684). As to the kind of experiment: qHTS Assay for Inhibitors and Substrates of Cytochrome P450 3A4 (AID 884). Also: % is scaled to controls: 0 for no effect and ±100 for the full control effect; nearly all actives have a fitted effect of over 50% in size. The method in brief: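 Luminescent readout of luciferin produced by CYP3A4 (20 nM) dealkylation of Luciferin-PPXE, 25 uM (its KM). NADPH-driven reaction ran 60 min at RT after 10 min compound preincubation; data scaled to 57 uM ketoconazole as 100% inhibition.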

The target in test [16] is Cytochrome P450 2D6 (Homo sapiens) (UniProt P10635). In words: qHTS Assay for Inhibitors and Substrates of Cytochrome P450 2D6 (AID 891).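 Also: luciferin methyl ether substrate demethylated by CYP2D6 with NADPH regeneration; % is scaled to controls: 0 for no effect and ±100 for the full control effect; nearly all actives have a fitted effect of over 60% in size.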 The method in brief:
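Luminescent read-out of luciferin formed by 5 nM human CYP2D6 demethylating 30 uM Luciferin-ME EGE (Km level) over 60 min at room temperature after NADPH regeneration addition. Data normalized to full inhibition by 1.43 uM quinidine.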

Test [17] addresses Cytochrome P450 2C19 (Homo sapiens) (UniProt P33261). In words: qHTS Assay for Inhibitors and Substrates of Cytochrome P450 2C19 (AID 899). Also: % is scaled to controls: 0 for no effect and ±100 for the full control effect; nearly all actives have a fitted effect of over 60% in size. The method in brief:
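In 50mM KPO4, the reaction held 5nM enzyme and KM-level (10uM) Luciferin-H EGE; it ran 60 min at 37C after NADPH regeneration and a 10 min compound preincubation. Luminescence values were scaled to 57uM ketoconazole as complete inhibition.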

Test [18] deals with Cytochrome P450 2C9 (Homo sapiens) (UniProt P11712). In words: qHTS Assay for Inhibitors and Substrates of Cytochrome P450 2C9 (AID 883). Also: nearly all actives have a fitted effect of over 60% in size. Also: potency is read from the fitted curve at half-maximal effect. The method in brief: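 CYP2C9 deoxyluciferin hydroxylation, 37C, 60 min with NADPH regeneration; 10nM enzyme, 100uM Luciferin-H (KM). Glo detection reagent stopped reaction; luminescence normalized to sulphaphenazole (57uM) full inhibition.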
Cytochrome P450 2C9 (Homo sapiens), sequence (P11712 whole entry, looked up): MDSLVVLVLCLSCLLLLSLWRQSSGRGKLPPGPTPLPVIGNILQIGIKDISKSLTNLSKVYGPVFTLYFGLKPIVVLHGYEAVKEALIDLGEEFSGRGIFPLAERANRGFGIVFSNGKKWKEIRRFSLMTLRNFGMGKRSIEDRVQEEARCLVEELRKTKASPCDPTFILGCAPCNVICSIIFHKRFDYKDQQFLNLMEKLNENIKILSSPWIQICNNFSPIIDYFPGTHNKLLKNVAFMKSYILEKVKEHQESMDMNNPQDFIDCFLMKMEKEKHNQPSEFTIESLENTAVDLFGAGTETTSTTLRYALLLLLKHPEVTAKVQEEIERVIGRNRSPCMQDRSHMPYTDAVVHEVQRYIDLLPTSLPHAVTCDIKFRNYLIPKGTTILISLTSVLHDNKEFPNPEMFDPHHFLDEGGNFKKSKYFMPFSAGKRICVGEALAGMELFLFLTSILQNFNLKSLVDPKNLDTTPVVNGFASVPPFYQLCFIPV

Test [19] has as its target Cytochrome P450 3A4 (Homo sapiens) (UniProt P08684). As to the kind of experiment: qHTS Assay for Activators of Cytochrome P450 3A4 (AID 885). Also: nearly all actives have a fitted effect of over 65% in size. The method in brief: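 CYP3A4 activity: Luciferin-PPXE O-dealkylation, 25uM substrate, 200mM KPO4, RT throughout. Read-out is luciferase luminescence; higher values reflect activation.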

3',5'-cyclic-AMP phosphodiesterase 4B (Homo sapiens), sequence (Q07343 whole entry, looked up): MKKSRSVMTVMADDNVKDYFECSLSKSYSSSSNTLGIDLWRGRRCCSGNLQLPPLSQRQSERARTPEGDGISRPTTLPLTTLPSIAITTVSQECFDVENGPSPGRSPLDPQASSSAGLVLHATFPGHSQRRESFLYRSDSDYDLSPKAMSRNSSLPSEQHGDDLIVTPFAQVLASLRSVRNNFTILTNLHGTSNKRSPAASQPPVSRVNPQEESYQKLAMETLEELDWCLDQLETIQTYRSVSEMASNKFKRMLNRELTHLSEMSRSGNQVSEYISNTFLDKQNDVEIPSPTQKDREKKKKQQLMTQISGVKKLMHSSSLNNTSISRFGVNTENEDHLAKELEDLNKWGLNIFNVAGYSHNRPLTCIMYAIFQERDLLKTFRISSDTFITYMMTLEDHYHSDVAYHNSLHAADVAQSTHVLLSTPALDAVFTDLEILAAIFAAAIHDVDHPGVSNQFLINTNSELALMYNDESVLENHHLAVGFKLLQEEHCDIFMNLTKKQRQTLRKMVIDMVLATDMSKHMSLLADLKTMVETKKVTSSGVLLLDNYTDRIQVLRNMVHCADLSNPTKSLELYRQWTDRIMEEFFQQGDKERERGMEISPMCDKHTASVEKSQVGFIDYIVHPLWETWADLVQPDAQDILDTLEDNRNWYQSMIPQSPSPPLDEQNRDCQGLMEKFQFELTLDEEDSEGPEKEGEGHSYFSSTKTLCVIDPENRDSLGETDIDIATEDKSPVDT
Cytochrome P450 2C19 (Homo sapiens), sequence (P33261 whole entry, looked up): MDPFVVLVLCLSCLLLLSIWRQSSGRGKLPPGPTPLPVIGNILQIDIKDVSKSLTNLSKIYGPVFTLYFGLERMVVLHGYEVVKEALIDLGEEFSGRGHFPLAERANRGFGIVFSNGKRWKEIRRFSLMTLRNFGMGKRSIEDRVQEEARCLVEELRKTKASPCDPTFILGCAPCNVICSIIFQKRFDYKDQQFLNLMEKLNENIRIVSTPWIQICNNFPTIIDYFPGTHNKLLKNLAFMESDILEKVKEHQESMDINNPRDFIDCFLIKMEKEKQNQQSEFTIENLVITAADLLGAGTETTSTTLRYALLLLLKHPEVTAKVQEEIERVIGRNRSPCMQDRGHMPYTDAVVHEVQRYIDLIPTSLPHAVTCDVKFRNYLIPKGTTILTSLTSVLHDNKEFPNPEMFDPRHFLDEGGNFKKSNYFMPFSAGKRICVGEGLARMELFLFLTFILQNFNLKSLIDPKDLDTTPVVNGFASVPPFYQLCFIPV
Cytochrome P450 3A4 (Homo sapiens), sequence (P08684 whole entry, looked up): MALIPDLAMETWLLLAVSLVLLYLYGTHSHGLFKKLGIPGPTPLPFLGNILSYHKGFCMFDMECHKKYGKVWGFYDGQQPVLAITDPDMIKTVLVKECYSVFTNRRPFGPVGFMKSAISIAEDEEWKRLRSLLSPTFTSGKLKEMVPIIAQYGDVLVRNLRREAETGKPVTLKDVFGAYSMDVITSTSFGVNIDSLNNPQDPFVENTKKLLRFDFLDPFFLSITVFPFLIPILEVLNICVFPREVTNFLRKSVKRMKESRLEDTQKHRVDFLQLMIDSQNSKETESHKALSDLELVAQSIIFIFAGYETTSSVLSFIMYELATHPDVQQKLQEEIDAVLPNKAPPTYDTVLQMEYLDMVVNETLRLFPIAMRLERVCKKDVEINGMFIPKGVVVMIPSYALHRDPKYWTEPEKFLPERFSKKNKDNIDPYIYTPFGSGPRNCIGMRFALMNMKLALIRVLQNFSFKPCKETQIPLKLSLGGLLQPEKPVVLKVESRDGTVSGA
Cytochrome P450 2D6 (Homo sapiens), sequence (P10635 whole entry, looked up): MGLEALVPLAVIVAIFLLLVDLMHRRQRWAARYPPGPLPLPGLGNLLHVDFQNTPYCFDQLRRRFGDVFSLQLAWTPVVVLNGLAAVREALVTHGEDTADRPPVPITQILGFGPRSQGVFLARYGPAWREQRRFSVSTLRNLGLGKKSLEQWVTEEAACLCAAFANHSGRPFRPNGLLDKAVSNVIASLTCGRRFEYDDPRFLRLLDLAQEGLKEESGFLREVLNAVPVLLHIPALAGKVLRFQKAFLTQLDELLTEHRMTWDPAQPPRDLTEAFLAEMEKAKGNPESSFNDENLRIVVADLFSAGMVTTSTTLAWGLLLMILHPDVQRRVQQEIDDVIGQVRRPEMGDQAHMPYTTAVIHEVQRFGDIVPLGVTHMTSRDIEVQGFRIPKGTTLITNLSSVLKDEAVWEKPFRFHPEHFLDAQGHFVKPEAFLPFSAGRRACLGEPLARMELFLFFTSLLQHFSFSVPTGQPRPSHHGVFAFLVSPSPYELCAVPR

On to `Nc1ncnc2c1ncn2[C@@H]1O[C@@H](CO)[C@H](O)[C@H]1O`, for which, in test [1], the outcome was inactive.
As to `CC(=O)O[C@]1(C(C)=O)CC[C@H]2[C@@H]3C=C(Cl)C4=CC(=O)[C@@H]5C[C@@H]5[C@]4(C)[C@H]3CC[C@@]21C`, the Potency entry in test [2], in test [3], in test [5], in test [8], in test [11] and in test [12] was “inactive” in each case. Besides, the Potency result in test [14] and in test [15] was “inactive” each time. Further, the caspase-3 activation in test [4] is 11.6% (inactive); in [9] it was -0.0763% (inactive); in test [10], 0.0575% (inactive). For the same compound, the compound was classed as inactive in test [6], in test [7] and in test [13].
`CCCCC1C(=O)N(c2ccccc2)N(c2ccccc2)C1=O`: the Potency entry in [2], in [3], in [5], in test [8], in [11] and in test [12] was “inactive” each time. The Potency result in test [14], in test [16] and in test [17] was “inactive” in each case. The result in test [1], in test [6], in test [7] and in [13] was inactive. In addition, the values for the caspase-3 activation in [4], in [9] and in test [10] were 0.354% (inactive), 0.46% (inactive) and 0.827% (inactive), respectively.
`O=c1c(-c2ccc(O)cc2)coc2cc(O)ccc12`: the Potency result in test [2], in [3], in test [5], in test [8], in [11] and in test [12] was “inactive” each time. The Potency entry in [14], in test [16] and in test [17] was “inactive” each time. Further, the compound was classed as inactive in [1], in test [6], in test [7], in test [13] and in [19]. The caspase-3 activation was -7.71% (inactive) in [4], -3.39% (inactive) in [9] and -2.27% (inactive) in test [10]. Moreover, the Potency result in [18] was “inactive and 6.31 µM (active)”.
On to `CCCNC(=O)NS(=O)(=O)c1ccc(Cl)cc1`, for which the Potency result in test [2], in test [3], in test [5], in test [8], in test [11] and in test [12] was “inactive” in each case. Besides, the Potency result in [14], in test [18], in test [15], in test [16] and in [17] was “inactive” each time. Further, the result in test [1], in [6], in test [7], in test [13] and in test [19] was inactive. The caspase-3 activation in [4] is -0.0991% (inactive); in test [9], -0.968% (inactive); in test [10] it was -0.479% (inactive).
For `c1ccc2c(Cc3c[nH]c4ccccc34)c[nH]c2c1`, in test [19], the compound was classed as inactive.
For the compound `CCN1CCC[C@H]1CNC(=O)c1cc(S(N)(=O)=O)ccc1OC`, the outcome in [1] was inactive. Further, the Potency entry in [15] and in [17] was “inactive” throughout.
For the compound `COc1ccc(-c2coc3cc(O)ccc3c2=O)cc1`, the Potency result in test [18] and in test [15] was “inactive” in each case. The result in [19] was inactive.
`CC(=O)N[C@@H](CS)C(=O)O`: the Potency result in [15] is “inactive”.
